# PubChem BioAssay (NCATS)
# “And” between values parts separate entries of the source, which are not always exact repeats. Identical values can stand only once. Inconclusive results are not listed. The source made the active and inactive calls. The call rests on the fitted dose curve.
# Molecular target: Bile acid receptor (Homo sapiens) (UniProt Q96RI1)
# Assay: qHTS assay for small molecule agonists of farnesoid X receptor signaling (AID 588527);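 further: series mostly up to about 77 µM; 0% = vehicle basal and 100% = reference agonist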
# Conditions: HEK293T FXR-UAS-bla, beta-lactamase ratio, 16 h; hits give high values
# Source text: NIH Chemical Genomics Center [NCGC] U.S. Environmental Protection Agency [EPA] National Institutes of Environmental Health Sciences [NIEHS] National Toxicology Program [NTP] NCGC Assay Overview The farnesoid-X-receptor (FXR), a nuclear hormone receptor is highly expressed in liver, intestine, kidney and adrenal cortex. Natural ligands of FXR are the bile acids (Cholic acid, Chenodeoxy cholic acid etc). It is an important regulator of diverse metabolic pathways, including the bile acid homeostasis, lipid and glucose metabolisms. FXR regulates the expression of target genes by binding either as a monomer or as a heterodimer with RXR (retinoid X receptor). As FXR regulates a large number of target genes involved in bile acid, lipoprotein and glucose metabolisms, it is a potential pharmacological target for bile acid and lipid disorders. Thus screening environmental chemicals on FXR signaling can be used for the studies focused on metabolic syndrome, hepatic and intestinal toxicity etc.
# NCGC Assay Protocol Summary Using a beta-lactamase reporter-gene under control of Farnesoid X receptor (FXR) response element, a cell-based assay [GeneBLAzer FXR-UAS-bla assay developed by Invitrogen] was used to measure FXR ligands signaling. GeneBLAzer FXR-UAS-bla HEK293T cells were used with assay medium containing 10% dialyzed FBS. The assay was performed in clear bottom black Greiner 1536-well plates. Chenodeoxycholic acid and Guggulsterone were used in the screen as agonist and antagonist positive controls respectively. Library compounds were measured for their ability to stimulate the reporter gene activity. Compounds were screened in a titration series in 1536-well format. […] Data was normalized relative to Chenodeoxycholic acid control (100 uM, 100%), and DMSO only wells (basal, 0%). Concentration-response titration points for each compound were fitted to the Hill equation yielding concentrations of half-maximal stimulation (EC50) and maximal response (efficacy) values. qHTS protocol for FXR beta-lactamase assay in agonist mode [Step] [Parameter] [Value] [Description] 1. Reagent; 6 uL; 5000 cells/well 2. Incubation; 37 C for 5-7 hrs 3. Compounds; 23 nL; 0.59 nM to 92 uM 4. Controls (Chenodeoxycholic acid); 23 nL, - One column with dose response, start 200 uM, 1:2 dilutions in duplicates - Final concentrations of 100 uM and 60 uM in two columns 5. Incubation; 37 C for 16 hrs 6. Detection reagent; 1 uL of CCF4-dye 7. Incubation; RT for 2 hrs 8. Detection; Fluorescence; Envision plate reader
# Sequence of Bile acid receptor (Homo sapiens) (Q96RI1 whole entry, looked up): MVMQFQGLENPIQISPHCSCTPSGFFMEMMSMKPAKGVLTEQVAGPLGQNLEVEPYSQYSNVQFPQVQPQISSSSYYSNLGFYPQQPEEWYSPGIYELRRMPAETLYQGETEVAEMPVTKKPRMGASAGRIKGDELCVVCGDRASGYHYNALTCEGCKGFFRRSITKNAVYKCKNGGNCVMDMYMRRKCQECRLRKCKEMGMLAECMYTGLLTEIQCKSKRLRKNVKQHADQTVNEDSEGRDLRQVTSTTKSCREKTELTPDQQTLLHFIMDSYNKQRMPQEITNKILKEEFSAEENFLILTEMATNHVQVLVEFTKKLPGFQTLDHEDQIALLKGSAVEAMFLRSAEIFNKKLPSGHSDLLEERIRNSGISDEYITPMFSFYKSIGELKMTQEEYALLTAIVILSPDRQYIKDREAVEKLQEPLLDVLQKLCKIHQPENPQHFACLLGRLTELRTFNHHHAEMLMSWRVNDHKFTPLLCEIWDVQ
row,SMILES,activation
1,O=[N+]([O-])c1ccc(F)c([N+](=O)[O-])c1,-1.56% (inactive)
2,COCC(C)N(C(=O)CCl)c1c(C)csc1C (stereo not given),0.208% (inactive)
3,ClC=C(Cl)Cl,-1.52% (inactive) and -2.36% (inactive)
4,Clc1ccccc1Cl,-2.33% (inactive)
5,O=C(O)c1cc[c]([Hg][Cl])cc1,1.46% (inactive)
6,O=C(NCNC(=O)NC1C(=O)NC(=O)N1CO)NC1C(=O)NC(=O)N1CO (stereo not given),1.1% (inactive)
7,O=[N+]([O-])C(Br)(CO)CO,2.54% (inactive)
8,CC(C)(C)c1cc(O)ccc1O,0.716% (inactive) and -1.49% (inactive) and 4.72% (inactive)
9,COC1=CC(=O)O[C@@H](/C=C/c2ccccc2)C1,-0.876% (inactive)
10,O=C1CCO1,0.979% (inactive)
11,[O]=[Cr](=[O])([OH])[O][Cr](=[O])(=[O])[OH],9.26% (inactive) and 4.19% (inactive)
12,C=CCN=C=S,-2.58% (inactive)
13,ClC1C(Cl)C(Cl)C(Cl)C(Cl)C1Cl (stereo not given),1.57% (inactive) [middle of 4 runs]
14,CCCCCCCCOC(=O)c1ccccc1C(=O)OCCCCCCCC,1.69% (inactive)
15,NNC(N)=O,-1.54% (inactive)
16,CCCSP(=O)(OCC)SCCC,2.76% (inactive)
17,ClC(Cl)(Cl)Cl,-1.25% (inactive) and -2.57% (inactive)
18,C[C@H]1CC[C@@H]2[C@@H](C)[C@H]3[C@H](C[C@H]4[C@@H]5CC=C6CC(O[C@@H]7O[C@H](CO)[C@H](O)[C@H](O[C@@H]8O[C@H](CO)[C@@H](O)[C@H](O)[C@H]8O)[C@H]7O[C@H]7O[C@@H](C)[C@H](O)[C@@H](O)[C@H]7O)CC[C@]6(C)[C@H]5CC[C@]34C)N2C1 (stereo not given in full),11.7% (inactive)
19,CC(C)Nc1ccc(Nc2ccccc2)cc1,3.94% (inactive)
20,CCCCCl,1.93% (inactive)
